# Test results reported in PubChem BioAssay.
# Active and inactive are the calls of the source.
# Key:
# [1] = binders of probe aFSTL3 on microarray, primary screen, stem cell growth factor project, biochemical, small-molecule microarray, fluorescence 635/667 (AID 1064); details: higher = more signal;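 note: measures binding of the biotinylated anti-FSTL3 antibody to printed compounds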
# [2] = binders from COS7 lysate, DM2A8 probe, primary screen, torsin A project, cell lysate, small-molecule microarray, fluorescence 635/667 (AID 1065); details: higher = more signal, COS7 lysate expressing mutant human TOR1A
# [3] = binders of probe aFGF2 on microarray, primary screen, stem cell growth factor project, biochemical, small-molecule microarray, fluorescence 635/667 (AID 1067); details: higher = more signal;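 note: measures binding of biotinylated aFGF2 protein to printed compounds on slides; z-score merges feature fluorescence and signal-to-noise across triplicate slides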
# [4] = binders of probe aFGF10 on microarray, primary screen, stem cell growth factor project, biochemical, small-molecule microarray, fluorescence 635/667 (AID 1071); details: higher = more signal;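 note: score merges 667 nm spot intensity and signal to noise from triplicate slides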
# [5] = biological target: Neurogenic locus notch homolog protein 2 (Homo sapiens) (UniProt Q04721); assay: Notch2 binders on small-molecule microarrays, primary screen, biochemical, small-molecule microarray, 635 nm fluorescence, stem cell growth factors (AID 1073); details: Notch2 binding, higher = more signal
# [6] = biological target: Pro-neuregulin-1, membrane-bound isoform (Homo sapiens) (UniProt Q02297); assay: NRG1 binders on small-molecule microarrays, primary screen, psychiatric disease protein project, biochemical, small-molecule microarray, fluorescence 635/667 (AID 1075); details: NRG1 binding, 635 nm fluorescence, higher = more signal;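 note: score combines 667 nm spot fluorescence with signal to noise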
# [7] = tested on: Neuregulin-1 EGF-like domain; assay: binders of neuregulin-1 EGF-like domain, primary screen, biochemical, small-molecule microarray, 635 nm fluorescence (AID 1081); details: small-molecule microarray binding, higher = more signal;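 note: binding of the protein to compounds printed on small-molecule microarray slides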
# [8] = FRG1 promoter luciferase signal modulators, primary screen, FRG1 inhibition for FSHD, cell-based, C2C12 myotubes, firefly/Renilla luciferase, luminescence (AID 1084); details: higher = more signal, called active from +8 up or from −8 down
# [9] = binders of probe aFST on microarray, primary screen, stem cell growth factor project, biochemical, small-molecule microarray, fluorescence 635/667 (AID 1086); details: higher = more signal;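 note: score merges 667 nm fluorescence with signal-to-noise of each printed compound spot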
# [10] = binders of probe aHhip on microarray, primary screen, stem cell growth factor project, biochemical, small-molecule microarray, fluorescence 635/667 (AID 1087); details: higher = more signal;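 note: score merges spot fluorescence at 667nm with spot signal to noise ratio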
# [11] = tested on: PRMT1 (protein arginine N-methyltransferase 1); assay: PRMT1 binders on small-molecule microarrays, primary screen, biochemical, small-molecule microarray, 635 nm fluorescence (AID 1088); details: small-molecule microarray binding, higher = more signal;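 note: binding of Prmt1 protein to compounds spotted on small-molecule microarray slides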
# [12] = yeast growth modulation, basal conditions, primary screen, YJM789 clinical isolate, OD600, 24 h (AID 1089);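 note: growth of clinical yeast isolate S. cerevisiae YJM 789 seeded 1000 cells per well; test concentration not given here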; details: S. cerevisiae YJM789 growth, higher = more signal, called active from +8 up or from −8 down
# [13] = fission yeast growth modulation, primary screen, strain 972, OD600, 24 h, no modulator (AID 1090);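 note: basal condition with compound alone and no growth modifier present; test concentration not given here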; details: S. pombe 972 growth, higher = more signal, called active from +8 up or from −8 down
# [14] = S. cerevisiae growth modulation with rapamycin, primary screen, strain BY4716, OD600, 96 h (AID 1091); details: higher = more signal, called active from +8 up or from −8 down; note: test concentration not given here
# [15] = biological target: Torsin-1A-interacting protein 2 (Homo sapiens) (UniProt Q8NFQ8); assay: LULL1 binders on small-molecule microarray, primary screen, cell lysate, human LULL1 lysate, 635/667 nm fluorescence (AID 1092); details: hLULL1 lysate binding, 635 nm fluorescence, higher = more signal;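 note: probe is lysate of COS7 cells overexpressing human LULL1; score merges per-feature 667 nm fluorescence with signal-to-noise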
# [16] = E. coli growth modulation, two-sided OD650, primary screen, E. coli filamentation project, strain DRC41, 24 h (AID 1093); details: OD650, 24 h, higher = more signal, called active from +8 up or from −8 down;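 note: MC1000 strain lacking acrAB efflux and sulA so SOS filamentation is blocked; test concentration not given here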
# [17] = small-molecule microarray binders of probe aLefty2, primary screen, biochemical, biotinylated probe, 635/667 nm fluorescence (AID 1094); details: higher = more signal;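 note: score merges spot fluorescence near 667 nm with spot signal-to-noise ratio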
# [18] = tested on: Noggin (protein binding on small-molecule microarray); assay: Noggin binders on small-molecule microarray, primary screen, biochemical, 635/667 nm fluorescence (AID 1095); details: 635 nm fluorescence, higher = more signal;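 note: score merges 667 nm feature fluorescence with signal to noise over triplicate slides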
# [19] = biological target: Neurogenic locus notch homolog protein 3 (Homo sapiens) (UniProt Q9UM47); assay: NOTCH3 binders on small-molecule microarray, primary screen, biochemical, 635/667 nm fluorescence (AID 1096); details: NOTCH3 binding, 635 nm fluorescence, higher = more signal
# [20] = small-molecule microarray binders of probe aEGFR, primary screen, biochemical, biotinylated probe, 635/667 nm fluorescence (AID 1097); details: higher = more signal;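 note: probe is a biotinylated anti-EGFR antibody binding compounds printed on slides; score combines fluorescence near 667 nm and signal to noise of each spot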
# Neurogenic locus notch homolog protein 3 (Homo sapiens), sequence (Q9UM47 whole entry, looked up): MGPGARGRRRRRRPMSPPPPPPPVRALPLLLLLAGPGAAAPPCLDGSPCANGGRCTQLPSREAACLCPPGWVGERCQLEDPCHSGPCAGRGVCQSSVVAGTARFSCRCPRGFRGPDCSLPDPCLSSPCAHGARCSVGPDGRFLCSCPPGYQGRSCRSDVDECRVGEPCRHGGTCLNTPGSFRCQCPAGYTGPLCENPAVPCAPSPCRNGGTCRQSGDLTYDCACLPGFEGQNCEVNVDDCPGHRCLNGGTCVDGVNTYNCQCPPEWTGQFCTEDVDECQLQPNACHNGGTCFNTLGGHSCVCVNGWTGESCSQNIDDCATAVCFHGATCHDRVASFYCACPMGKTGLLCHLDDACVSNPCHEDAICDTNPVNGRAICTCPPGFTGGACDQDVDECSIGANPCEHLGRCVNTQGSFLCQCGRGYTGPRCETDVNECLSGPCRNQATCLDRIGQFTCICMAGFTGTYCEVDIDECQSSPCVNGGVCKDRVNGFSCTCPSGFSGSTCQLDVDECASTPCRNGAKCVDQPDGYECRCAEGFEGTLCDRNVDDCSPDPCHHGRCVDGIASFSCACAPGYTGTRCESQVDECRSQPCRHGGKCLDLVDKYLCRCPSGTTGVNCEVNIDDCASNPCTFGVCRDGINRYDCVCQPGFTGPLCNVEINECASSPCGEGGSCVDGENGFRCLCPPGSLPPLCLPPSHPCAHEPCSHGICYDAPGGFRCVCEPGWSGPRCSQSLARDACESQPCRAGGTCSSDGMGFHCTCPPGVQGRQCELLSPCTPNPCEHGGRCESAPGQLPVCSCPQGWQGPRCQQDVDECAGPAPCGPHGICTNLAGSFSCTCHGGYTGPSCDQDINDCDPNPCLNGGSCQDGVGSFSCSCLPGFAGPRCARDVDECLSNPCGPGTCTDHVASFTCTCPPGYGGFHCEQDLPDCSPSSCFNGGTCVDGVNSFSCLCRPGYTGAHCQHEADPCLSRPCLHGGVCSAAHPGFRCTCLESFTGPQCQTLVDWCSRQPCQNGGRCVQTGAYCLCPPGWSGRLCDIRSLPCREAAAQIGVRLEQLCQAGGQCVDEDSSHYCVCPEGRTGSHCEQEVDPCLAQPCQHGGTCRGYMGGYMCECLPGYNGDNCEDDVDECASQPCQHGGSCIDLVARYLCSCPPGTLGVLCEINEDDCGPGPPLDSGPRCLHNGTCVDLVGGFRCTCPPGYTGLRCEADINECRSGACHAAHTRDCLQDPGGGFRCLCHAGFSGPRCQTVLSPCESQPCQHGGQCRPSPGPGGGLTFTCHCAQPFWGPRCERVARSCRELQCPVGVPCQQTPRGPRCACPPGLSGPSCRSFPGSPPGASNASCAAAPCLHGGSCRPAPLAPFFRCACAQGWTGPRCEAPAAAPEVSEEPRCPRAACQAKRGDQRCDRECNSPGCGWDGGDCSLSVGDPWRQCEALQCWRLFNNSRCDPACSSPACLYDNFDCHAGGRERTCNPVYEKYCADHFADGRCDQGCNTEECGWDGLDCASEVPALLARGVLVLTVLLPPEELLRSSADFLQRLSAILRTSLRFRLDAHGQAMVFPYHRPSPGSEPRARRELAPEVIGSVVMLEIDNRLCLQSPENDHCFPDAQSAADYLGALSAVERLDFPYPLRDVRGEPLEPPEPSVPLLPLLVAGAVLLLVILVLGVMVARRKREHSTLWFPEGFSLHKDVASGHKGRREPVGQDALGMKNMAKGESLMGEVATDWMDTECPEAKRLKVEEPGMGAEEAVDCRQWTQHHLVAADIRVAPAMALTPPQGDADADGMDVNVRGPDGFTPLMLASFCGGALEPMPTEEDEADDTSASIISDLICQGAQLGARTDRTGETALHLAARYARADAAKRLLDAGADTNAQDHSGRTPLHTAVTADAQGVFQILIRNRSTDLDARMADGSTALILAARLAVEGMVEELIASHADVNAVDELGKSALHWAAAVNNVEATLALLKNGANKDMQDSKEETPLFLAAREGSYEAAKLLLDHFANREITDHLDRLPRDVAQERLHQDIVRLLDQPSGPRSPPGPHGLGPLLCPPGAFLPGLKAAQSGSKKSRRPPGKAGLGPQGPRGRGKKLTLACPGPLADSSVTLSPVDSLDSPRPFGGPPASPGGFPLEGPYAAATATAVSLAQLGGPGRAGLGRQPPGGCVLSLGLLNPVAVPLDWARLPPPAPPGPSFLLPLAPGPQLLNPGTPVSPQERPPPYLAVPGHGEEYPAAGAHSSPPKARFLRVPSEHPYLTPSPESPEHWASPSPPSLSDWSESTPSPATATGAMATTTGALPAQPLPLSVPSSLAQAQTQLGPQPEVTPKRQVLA
# Pro-neuregulin-1, membrane-bound isoform (Homo sapiens), sequence (Q02297 whole entry, looked up, the tested form may be a part, canonical isoform): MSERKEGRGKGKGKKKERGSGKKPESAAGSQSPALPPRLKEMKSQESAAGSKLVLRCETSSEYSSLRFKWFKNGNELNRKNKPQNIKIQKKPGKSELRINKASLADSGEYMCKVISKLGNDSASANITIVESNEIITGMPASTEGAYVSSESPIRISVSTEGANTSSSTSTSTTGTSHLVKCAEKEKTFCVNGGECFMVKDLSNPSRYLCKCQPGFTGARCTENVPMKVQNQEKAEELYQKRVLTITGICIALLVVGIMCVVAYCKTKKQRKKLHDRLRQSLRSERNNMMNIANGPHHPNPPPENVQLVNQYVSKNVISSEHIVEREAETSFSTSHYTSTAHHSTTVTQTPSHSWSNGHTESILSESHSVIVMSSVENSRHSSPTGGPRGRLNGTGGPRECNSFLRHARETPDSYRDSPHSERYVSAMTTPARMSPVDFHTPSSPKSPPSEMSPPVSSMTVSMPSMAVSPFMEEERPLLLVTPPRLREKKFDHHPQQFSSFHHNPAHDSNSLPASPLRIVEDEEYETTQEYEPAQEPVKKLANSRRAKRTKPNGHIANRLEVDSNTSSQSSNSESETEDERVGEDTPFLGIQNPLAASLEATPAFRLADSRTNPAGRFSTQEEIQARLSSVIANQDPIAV
# Torsin-1A-interacting protein 2 (Homo sapiens), sequence (Q8NFQ8 whole entry, looked up): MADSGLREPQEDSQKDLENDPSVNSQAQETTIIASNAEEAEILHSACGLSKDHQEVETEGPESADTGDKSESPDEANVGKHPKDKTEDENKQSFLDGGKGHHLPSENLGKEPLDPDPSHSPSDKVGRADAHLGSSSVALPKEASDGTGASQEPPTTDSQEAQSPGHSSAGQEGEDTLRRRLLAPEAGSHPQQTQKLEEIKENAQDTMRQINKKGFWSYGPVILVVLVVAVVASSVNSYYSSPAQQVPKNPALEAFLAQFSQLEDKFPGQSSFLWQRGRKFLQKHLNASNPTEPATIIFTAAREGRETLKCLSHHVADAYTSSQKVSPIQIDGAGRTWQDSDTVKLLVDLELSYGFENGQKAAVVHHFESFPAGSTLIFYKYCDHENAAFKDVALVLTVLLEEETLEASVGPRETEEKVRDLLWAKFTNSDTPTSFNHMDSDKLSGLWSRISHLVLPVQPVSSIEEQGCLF
SMILES,composite z-score [1],composite z-score [2],composite z-score [3],composite z-score [4],composite z-score [5],composite z-score [6],composite z-score [7],z-score [8],composite z-score [9],composite z-score [10],composite z-score [11],z-score [12],z-score [13],z-score [14],composite z-score [15],z-score [16],composite z-score [17],composite z-score [18],composite z-score [19],composite z-score [20]
CC1CC/C=C\[C@H]2OC34C=CCN(Cn5nnc6ccccc65)C(=O)[C@H]3N(CCCCCO)C(=O)[C@@H]4C2C(=O)O1 (stereo not given in full),-0.05,-0.67,-0.148,-0.499,-1.38,-0.917,-0.417,-0.373 (inactive),-0.815,-0.251,0.547,0.31 (inactive),0.423 (inactive),-0.644 (inactive),2.47,0.752 (inactive),-0.169,-0.355,-0.432,-0.18
O=C1OCC=C[C@H]2OC34C=CCN(Cn5nnc6ccccc65)C(=O)[C@H]3N(CCCCCO)C(=O)[C@@H]4[C@@H]12 (stereo not given in full),0.4,-0.629,-0.0069,-0.138,-0.637,2.53,1.16,-0.564 (inactive),-0.779,-0.396,-0.0541,-0.314 (inactive),0.421 (inactive),-0.582 (inactive),2.81,1.65 (inactive),0.484,-0.525,-0.475,-0.108
COc1cc2c(cc1OC)CN(C(=O)[C@H]1[C@@H]3C(=O)O[C@@H](c4ccccc4)[C@@H](c4ccccc4)N3[C@@H](c3ccccc3OCCO)[C@]13C(=O)Nc1ccc(C#CCCO)cc13)CC2,-0.39,0.282,0.0094,0.339,0.775,1.27,1.07,-2.07 (inactive),0.369,-0.0994,1.52,2.11 (inactive),-0.0834 (inactive),3.66 (inactive),1.61,-0.302 (inactive),-0.0499,1.71,1.02,-0.0531
C=C(/C(=C/C[C@H](OC(C)=O)c1ccc(OCCO)cc1)c1cc(C(=O)OC)ccc1OC)C(C)C,-0.183,0.585,-0.145,0.41,0.219,1.17,0.376,-0.863 (inactive),0.388,-0.175,1.55,0.71 (inactive),-0.299 (inactive),-0.874 (inactive),2.79,0.806 (inactive),-0.0616,1.39,0.51,-0.0828
C=CCC(OC(C)=O)[C@@H]1[C@@H](N(Cc2ccc(-c3cccc(C(F)(F)F)c3)o2)C(=O)Cc2ccc(OC)cc2)c2cc(OCCCO)ccc2N1C(=O)c1ccc2ccccc2c1 (stereo not given in full),0.0929,-0.404,-0.043,-0.608,-0.654,0.522,-0.125,0.782 (inactive),0.234,-0.236,-0.485,0.514 (inactive),0.428 (inactive),-0.645 (inactive),0.589,0.315 (inactive),0.0079,0.397,0.035,-0.127
[N-]=[N+]=NCc1ccccc1[C@@H]1OC(c2ccc(OCCCO)cc2)=N[C@]1(CCS(=O)(=O)c1ccccc1)C(=O)N1CCOCC1,0.788,1.17,0.0332,0.89,1.64,1.48,1.29,0.291 (inactive),1.25,-0.0296,1.54,-0.401 (inactive),0.144 (inactive),0.971 (inactive),3.24,1.7 (inactive),0.456,0.256,1.07,0.256
CC(C)C(=C=CC[C@H](O)c1ccc(CO)o1)CCO,0.0959,1.5,-0.141,0.153,-0.57,1.57,1.16,0.859 (inactive),0.164,-0.202,1.52,-0.0662 (inactive),-0.697 (inactive),-0.536 (inactive),1.51,-0.253 (inactive),-0.28,0.679,0.787,-0.14
O=C(O)[C@H](Cc1ccccc1)n1cc(-c2ccccc2)nn1,-0.37,-0.104,-0.0583,0.399,0.533,0.0865,0.871,1.33 (inactive),0.328,-0.181,0.112,0.306 (inactive),0.865 (inactive),0.173 (inactive),1.03,-0.741 (inactive),-0.0592,0.197,0.185,0.119
COCCOC(=O)N1C(=O)[C@@]2(c3cc(C#CC4=CCCCC4)ccc31)[C@H](C(N)=O)[C@H]1C(=O)O[C@H](c3ccccc3)[C@H](c3ccccc3)N1[C@@H]2c1ccc(O)cc1,-0.0926,0.368,0.0122,0.683,1.28,0.758,1.11,-0.95 (inactive),0.416,0.0623,1.55,-1.59 (inactive),-0.638 (inactive),0.0591 (inactive),3.06,0.573 (inactive),0.725,0.735,1.13,0.0038
CCCC[C@@H]1C[C@H]1[C@@H](NC(=O)c1cccnc1)c1ccc(Cl)cc1,1.58,-1.02,-0.423,-1.77,-1.69,-0.549,-0.977,0.188 (inactive),-0.513,0.216,-2.81,-25 (active),-15.4 (active),0.887 (inactive),0.208,-3.26 (inactive),-0.165,-2.93,-2.46,-0.428
CO[C@H]1O[C@H](CO)[C@@H](OC(=O)Nc2ccccc2)[C@@H]2OC(=O)[C@@H](Cc3ccc4ccccc4c3)C/C=C/C[C@H](Cc3ccc4ccccc4c3)C(=O)O[C@@H]12,0.0395,0.821,0.126,0.908,0.336,0.915,0.965,-1.62 (inactive),0.316,-0.191,1.47,-1.38 (inactive),-1.57 (inactive),1.55 (inactive),2.35,2.64 (inactive),-0.0403,0.369,0.977,-0.0449
O=C1O[C@@H](c2ccccc2)[C@@H](c2ccccc2)N2[C@@H](c3ccccc3OCCO)[C@]3(C(=O)Nc4ccc(C#CC5(O)CCCCCC5)cc43)[C@@H](C(=O)N3CCN(c4ncccn4)CC3)[C@H]12,-0.002,0.432,0.0182,0.92,-0.116,0.893,1.2,-2.4 (inactive),-0.0815,-0.137,1.55,3.08 (inactive),0.961 (inactive),7.62 (inactive),2.9,1.21 (inactive),-0.122,0.662,0.821,-0.0542
CN(C)CCCCCCNC(=O)[C@@H]1C[C@@H]2C(=O)N[C@@H](CCCC[N+](C)(C)C)C(=O)N2[C@@H]1c1ccc(O)cc1,-0.725,0.601,-0.183,-0.0779,-1.07,0.334,1.25,4.62 (inactive),-0.334,-0.865,0.821,-0.581 (inactive),-0.689 (inactive),-0.414 (inactive),0.219,-0.227 (inactive),-0.0907,0.576,0.0475,-0.221
NC(=O)[C@@H]1[C@H]2C(=O)O[C@H](c3ccccc3)[C@H](c3ccccc3)N2[C@H](c2ccc(OCCO)cc2)[C@@]12C(=O)Nc1ccc(C#CC3=CCCCC3)cc12,-0.342,0.18,-0.125,1.18,1.23,1.11,1.16,1.15 (inactive),0.447,-0.227,1.55,0.529 (inactive),0.544 (inactive),2.91 (inactive),2.08,1.69 (inactive),0.0209,1.35,0.951,-0.0343
COc1ccc(C(O)C2C=CC3C(=O)N(C)C(=O)C3N2NC(=O)OC(C)(C)C)c2ccccc12 (stereo not given),0.152,-0.129,-0.0107,0.669,1.62,1.81,0.937,-1.35 (inactive),1.37,0.0881,1.57,-0.842 (inactive),1.64 (inactive),0.577 (inactive),3.12,-0.618 (inactive),0.284,-0.149,1.08,0.0185
O=C1NC(=O)C2C1C=CC(C(O)C=Cc1ccc([N+](=O)[O-])cc1)N2Nc1ccc(Cl)cc1Cl (stereo not given),1.03,0.723,0.136,0.797,1.69,1.87,1.12,0.0592 (inactive),0.939,0.206,0.782,-0.17 (inactive),-1.23 (inactive),-0.103 (inactive),2.47,-2.27 (inactive),0.729,-0.518,1.11,0.285
CC(C)=CCCC(C)=CC(O)C1C=CC2C(=O)N(c3ccccc3)C(=O)C2N1Nc1ccc(C(C)C)cc1 (stereo not given),-0.345,-0.687,0.0218,0.249,1.21,1.63,1.06,0.821 (inactive),1.07,-0.13,0.629,0.437 (inactive),0.834 (inactive),1.07 (inactive),3,-0.589 (inactive),0.0937,0.0026,1.05,-0.0234
CC(C)[C@@H](C(=O)O)n1cc(C2(O)CCCCC2)nn1,-0.401,-0.938,-0.183,0.78,0.63,0.394,0.451,0.356 (inactive),0.27,-0.218,0.629,-0.791 (inactive),0.462 (inactive),-1.12 (inactive),1.02,0.616 (inactive),-0.132,0.731,1.05,-0.02
